Screening results from PubChem BioAssay.
CYP2C19 activ = increases human CYP2C19 enzyme activity. activation factor at 5 µM. AID 1025. recombinant CYP2C19, luciferin-H EGE luminescence; stronger effect = higher value; 0 = fully inhibited enzyme, 1 = untreated enzyme. 96,000 tested, under 10 active;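 active = activation factor of at least 2 at 5 µM in the primary screen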;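 also: 0 = wells with 2.5 mM tranylcypromine and 1 = vehicle-only wells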
Target sequence (P33261 whole entry, looked up): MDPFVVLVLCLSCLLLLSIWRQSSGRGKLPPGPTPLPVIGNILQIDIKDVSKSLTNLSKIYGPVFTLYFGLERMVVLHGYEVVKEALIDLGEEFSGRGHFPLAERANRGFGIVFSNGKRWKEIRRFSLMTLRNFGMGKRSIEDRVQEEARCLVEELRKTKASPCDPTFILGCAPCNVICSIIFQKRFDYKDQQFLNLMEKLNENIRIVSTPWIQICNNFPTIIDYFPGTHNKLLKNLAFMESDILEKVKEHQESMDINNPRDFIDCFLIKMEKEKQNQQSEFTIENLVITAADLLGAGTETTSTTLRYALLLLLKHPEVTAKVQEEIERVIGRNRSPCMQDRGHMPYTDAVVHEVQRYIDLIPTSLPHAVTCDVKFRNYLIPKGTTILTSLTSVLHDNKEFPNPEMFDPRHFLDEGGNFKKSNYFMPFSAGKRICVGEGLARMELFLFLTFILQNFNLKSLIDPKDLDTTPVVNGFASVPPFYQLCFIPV
CYP2C19 inhib = human CYP2C19 inhibition. 96,000 compounds, 21% hits. AID 778. CYP2C19 Supersomes, luciferin-H EGE luminescence, 30 min. P33261. inhibition, % at 5 µM;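 active = CYP2C19 inhibition above a set limit at 5 µM in the primary screen, cut at about 50% in these data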;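 also: plate controls were negative control wells for no effect and 2.5 mM tranylcypromine positive control for full effect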
CYP2C9 inh = blocks human cytochrome P450 2C9; 96,000 compounds, 20% hits; CYP2C9 Supersomes, luciferin-H conversion, luminescence; AID 777; inhibition, % at 5 µM; P11712;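 active = blocking of liver enzyme CYP2C9 beyond about 50% at 5 µM, limit read from the data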
Plk1 PBD FP = Plk1 (human) PBD binding inhibition. P53350. Plk1 PBD phosphopeptide binding, fluorescence polarization. inhibition, %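 (tested at about 20 µM)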. 97,000 compounds, 0.13% hits. AID 693; in the data active = inhibition above about 34%, passing the limit was not always enough
CYP2C9 act = increases human cytochrome P450 2C9 activity. P11712. activation factor at 5 µM. 96,000 compounds, 1.4% hits. recombinant CYP2C9, luciferin-H conversion, luminescence; stronger effect = higher value; factor 1 = untreated enzyme, 0 = blocked;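 active = activation factor of 2 or more for CYP2C9 at a 5 µM dose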;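 also: 0 = sulfaphenazole-blocked wells and 1 = vehicle-only wells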
PLK1 kinase inh = blocks human PLK1 kinase activity; P53350; recombinant PLK1 kinase, TR-FRET peptide phosphorylation; inhibition, % at 10 µM; 97,000 compounds, 0.53% hits; AID 619;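 active = inhibition of 50% or more in the single-concentration screen; inactive = inhibition below 50%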;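 also: 0% = DMSO max control and 100% = H-89 dihydrochloride min control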
Numbers without * were called inactive. Rows were chosen to be rich in hits. Some 28% of all compounds tested hit in one or more screens of this group.

How did O=C(O)c1ccc(S(=O)(=O)Cc2ccccc2)cc1 do in these assays?
CYP2C19 activ: 1; CYP2C19 inhib: -4; CYP2C9 inh: 1; Plk1 PBD FP: 9; CYP2C9 act: 1; PLK1 kinase inh: -1

Results for Cc1ccc2c(c1)N1C(=O)c3ccccc3C1C1=C(CC(C)(C)CC1=O)N2 (centres undefined) ?
Plk1 PBD FP: -18; PLK1 kinase inh: -14

What do the screens show for `CCOC(=O)C(CSCC(=O)c1ccc(Cl)cc1Cl)NC(=O)OC(C)(C)C` (centres undefined)?
CYP2C19 activ: 0; CYP2C19 inhib: 97*; CYP2C9 inh: 88*; Plk1 PBD FP: -10; CYP2C9 act: 0.1; PLK1 kinase inh: -4

How did CCOC(=O)c1[nH]nc(-c2c(O)cc(C)cc2O)c1-c1csc(C)n1 do in these assays?
CYP2C19 activ: 0.8; CYP2C19 inhib: 23; CYP2C9 inh: 11; Plk1 PBD FP: 8; CYP2C9 act: 0.9; PLK1 kinase inh: -14

Results for Cn1c(NCc2cccc(Br)c2)nc2ccccc21 ?
CYP2C19 activ: 0.5; CYP2C19 inhib: 54*; CYP2C9 inh: 31; Plk1 PBD FP: -12; CYP2C9 act: 0.7; PLK1 kinase inh: 3

What do the screens show for `COc1cc(CC(=O)OCC(=O)c2ccc3c(c2)OCCO3)cc(OC)c1OC`?
CYP2C19 activ: 0.9; CYP2C19 inhib: 5; CYP2C9 inh: 20; Plk1 PBD FP: -2; CYP2C9 act: 0.8; PLK1 kinase inh: -11

What do the screens show for `Cc1ccc(S(=O)(=O)N(C)CCCC(=O)Nc2ccncc2)cc1`?
CYP2C19 activ: 0; CYP2C19 inhib: 99*; CYP2C9 inh: 96*; Plk1 PBD FP: -22; CYP2C9 act: 0; PLK1 kinase inh: -7

How did COc1ccc(S(=O)(=O)N2CC(C(=O)O)Oc3ccc(CC(=O)O)cc32)cc1 (centres undefined) do in these assays?
CYP2C19 activ: 0.9; CYP2C19 inhib: 10; CYP2C9 inh: 2; Plk1 PBD FP: -19; CYP2C9 act: 1; PLK1 kinase inh: -6

How did Cc1cc(NC(=O)c2ccc(Cl)cc2)c(C(C)C)cc1O do in these assays?
CYP2C19 activ: 0.5; CYP2C19 inhib: 51*; CYP2C9 inh: -78; Plk1 PBD FP: -4; CYP2C9 act: 1.8; PLK1 kinase inh: -5

What do the screens show for `CCOc1ccc(C(=O)CN2CCN(S(=O)(=O)c3ccc(Cl)cc3)CC2)cc1`?
CYP2C19 activ: 0.4; CYP2C19 inhib: 58*; CYP2C9 inh: 24; Plk1 PBD FP: -11; CYP2C9 act: 0.8; PLK1 kinase inh: -8

Results for COC(=O)C1=C(O)/C(=C\c2ccc(O)c(OC)c2)N=C1C ?
CYP2C19 activ: 0.8; CYP2C19 inhib: 15; CYP2C9 inh: 23; Plk1 PBD FP: -27; CYP2C9 act: 0.8; PLK1 kinase inh: -10

Results for CCN(CCCNC(=O)CCn1c(=O)[nH]c2ccccc2c1=O)c1cccc(C)c1 ?
CYP2C19 activ: 0.3; CYP2C19 inhib: 67*; CYP2C9 inh: 24; Plk1 PBD FP: 2; CYP2C9 act: 0.8; PLK1 kinase inh: -3

What do the screens show for `COC(=O)c1ccccc1NC(=O)C1CC(=O)N(c2ccccc2)C1` (centres undefined)?
CYP2C19 activ: 0.8; CYP2C19 inhib: 19; CYP2C9 inh: 8; Plk1 PBD FP: 21; CYP2C9 act: 0.9; PLK1 kinase inh: -10

How did O=C1CC(C(=O)N2CCOCC2)C2(CCCCC2)O1 (centres undefined) do in these assays?
CYP2C19 activ: 0.7; CYP2C19 inhib: 26; CYP2C9 inh: -24; Plk1 PBD FP: -21; CYP2C9 act: 1.2; PLK1 kinase inh: -8

Results for Cn1cnc2cc(NS(=O)(=O)c3ccc(Br)cc3)ccc21 ?
CYP2C19 activ: 0.1; CYP2C19 inhib: 93*; CYP2C9 inh: 69*; Plk1 PBD FP: 16; CYP2C9 act: 0.3; PLK1 kinase inh: -5

Results for CCC1(CC)Cc2ccccc2C(CC(=O)N2CCOCC2)=N1 ?
CYP2C19 activ: 0.7; CYP2C19 inhib: 31; CYP2C9 inh: 12; Plk1 PBD FP: 15; CYP2C9 act: 0.9; PLK1 kinase inh: -4

Results for CC(C)CC(NC(=O)C(NC(=O)OC(C)(C)C)C(C)C)C(=O)N1CCCC1C(N)=O (centres undefined) ?
CYP2C19 activ: 1; CYP2C19 inhib: -1; CYP2C9 inh: 3; Plk1 PBD FP: 0; CYP2C9 act: 1; PLK1 kinase inh: -10

Results for Nc1ccccc1-c1nnn(CC(=O)N2CCCc3ccccc32)n1 ?
Plk1 PBD FP: -15; PLK1 kinase inh: -8
